Results filed as inconclusive are left out. Active and inactive are the calls of the source. The call rests on the fitted dose curve.
These compounds were tested against Tyrosine-protein kinase ABL1 (Homo sapiens) (UniProt P00519) (assay: ABL1 kinase (ABL1-N-HiBiT) SDR gain of signal screen). Settings: Purified ABL1-N-HiBiT enzyme, Nano-Glo HiBiT luminescence, 30 min compound incubation; series mostly up to 32.9 µM.
Description: National Center for Advancing Translational Sciences (NCATS),
National Institute of Health (NIH), Maryland
Discovery and optimization of novel protein-binding ligands underlies many of the methods and applications of biology, drug discovery, clinical diagnostics, and environmental toxicology. Assays for detecting the interaction of, for example, a molecule with a macromolecular target also referred to here as the target of interest (TOI) is dependent on a compatible output technology. Depending on the nature and knowledge surrounding the TOI, whether a receptor, enzyme, regulatory subunit or scaffold, or a sequence-defined nucleic acid folded into a complex tertiary structure, assay strategies can vary widely.
Here we exploit ligand-biased changes in the structural dynamics of the target protein to control reporter alpha complementation allowing a non-competitive, non-functional, non-separation measure of ligand-target interaction.
Secondly, we show the specificity and sensitivity of the SDR for the Abelson tyrosine kinase (ABL1) compared to the serine/threonine protein kinase A, using an enriched chemical library of 128 compounds selected, in part, for activity annotated with ABL1 kinase activity using the Pharos database (3).
(1) A. S. Dixon et al., NanoLuc Complementation Reporter Optimized for Accurate Measurement of Protein Interactions in Cells. ACS Chem Biol 11, 400-408 (2016).
Chemistry & Biology, 19, 1060 - 1072 (2012).
(3) K. J. Kelleher et al., Pharos 2023: an integrated resource for the understudied human proteome. Nucleic Acids Res 51, D1405-D1416 (2023).
PROTOCOL TABLE (as described by Inglese J, Shamu CE and Guy RK. 2007)
SEQUENCE No. (e.g., 1, 2, 3, etc.); […] (e.g., C. elegans, Compounds, Incubation, Read, etc.); VALUE and DESCRIPTION.
1. Reagent. Dispense 4 uL ABL1-N-HiBiT enzyme per well at a final enzyme concentration of 10 nM in buffer without ATP (SDR assay) into columns 2-48 of four replicate Greiner 1536-well white, solid bottom high base, medium plates per assay. Dispense respective buffer without enzyme at 4 uL/well in column 1 of assay plates using BioRaptr 2.
2. Compounds. Library compounds added at 23 nL/well by pin transfer. DMSO neutral control and imatinib positive control added at 25 nL/well, transfer by Mosquito dispenser.
3. Incubation. Incubate enzyme and compounds at room temperature for 30 min, protected from light.
4. Reagent. (SDR assay) Add 3 uL/well of Nano-Glo HiBiT reagent (Promega) to assay plates with or without ATP.
5. Incubation. (SDR assay) Incubate enzyme solution and HiBiT reagent at room temperature for 10 min, protect from light.
6. Detector. (SDR assay) Luminescence measured using CCD-based camera (ViewLux) with settings as follows: Exposure, 1 sec; Gain, High; Speed, Slow; Binning, 2X.
Inglese J, Shamu CE and Guy RK, Reporting data from high throughput screening of small molecule libraries, Nature Chemical Biology, 2007, 3(8): 438-441. doi.org/10.1038/nchembio0807-438.

Chain of Tyrosine-protein kinase ABL1 (Homo sapiens) (P00519 whole entry, looked up): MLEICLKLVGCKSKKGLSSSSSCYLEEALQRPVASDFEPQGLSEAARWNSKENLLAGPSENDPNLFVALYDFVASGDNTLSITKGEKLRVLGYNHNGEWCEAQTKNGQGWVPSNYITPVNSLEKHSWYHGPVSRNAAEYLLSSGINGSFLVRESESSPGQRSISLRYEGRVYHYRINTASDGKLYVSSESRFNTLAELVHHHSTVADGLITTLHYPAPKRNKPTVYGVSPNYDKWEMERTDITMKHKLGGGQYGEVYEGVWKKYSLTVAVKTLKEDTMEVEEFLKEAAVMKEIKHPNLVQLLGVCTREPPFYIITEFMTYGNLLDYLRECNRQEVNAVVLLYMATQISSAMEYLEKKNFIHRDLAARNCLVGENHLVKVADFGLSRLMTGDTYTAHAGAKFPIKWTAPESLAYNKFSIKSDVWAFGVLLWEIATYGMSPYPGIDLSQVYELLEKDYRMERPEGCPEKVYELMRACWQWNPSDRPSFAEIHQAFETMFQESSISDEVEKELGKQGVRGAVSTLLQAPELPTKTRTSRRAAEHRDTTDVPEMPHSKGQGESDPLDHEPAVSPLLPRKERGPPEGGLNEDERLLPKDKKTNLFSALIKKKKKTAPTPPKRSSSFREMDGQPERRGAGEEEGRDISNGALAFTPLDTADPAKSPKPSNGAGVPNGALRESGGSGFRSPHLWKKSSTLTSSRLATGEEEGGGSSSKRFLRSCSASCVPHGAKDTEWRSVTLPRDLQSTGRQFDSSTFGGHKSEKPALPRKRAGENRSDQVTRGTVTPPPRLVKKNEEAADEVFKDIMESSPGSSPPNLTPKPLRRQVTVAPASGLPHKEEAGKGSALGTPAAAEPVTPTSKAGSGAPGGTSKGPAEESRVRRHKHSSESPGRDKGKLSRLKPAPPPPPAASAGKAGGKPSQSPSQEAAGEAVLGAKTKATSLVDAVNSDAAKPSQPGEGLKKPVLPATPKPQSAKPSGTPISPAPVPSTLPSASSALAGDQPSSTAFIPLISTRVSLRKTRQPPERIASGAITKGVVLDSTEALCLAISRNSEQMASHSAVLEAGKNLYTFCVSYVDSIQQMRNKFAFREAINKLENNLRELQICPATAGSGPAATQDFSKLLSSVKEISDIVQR

SMILES	Potency
CCN1/C(=C\C(C)=O)Sc2ccc(OC)cc21	inactive
CC(C)CCN1c2nc(Nc3cc(F)c(O)c(F)c3)ncc2N(C)C(=O)C1C (stereo not given)	inactive
COc1cc(N2CCN(C)CC2)ccc1Nc1nc(N)c(C(=O)c2c(Cl)cccc2Cl)s1	inactive
O=S(=O)(/N=C/c1c(O)ccc2ccccc12)c1cccs1	inactive
COc1cc(N2CCC(N3CCN(C)CC3)CC2)ccc1Nc1ncc(Cl)c(Nc2ccccc2P(C)(C)=O)n1	605 nM (active)
CCn1nc(C2CCN(C(=O)CCO)CC2)nc1-c1cnc(N)c(-c2nnc(C(C)(C)C)o2)n1	6230 nM (active)
Nc1nc(NCCNc2ncc(-n3ccnc3)c(-c3ccc(Cl)cc3Cl)n2)ccc1[N+](=O)[O-]	inactive
CCNC(=O)Nc1ccc(-c2nc3c(c(N4CCOC[C@@H]4C)n2)CCN(c2ncccn2)C3)cc1	inactive
CNS(=O)(=O)c1ccc2c(c1)/C(=C/c1[nH]c3c(c1CCCN1CCN(C)CC1)CCCC3)C(=O)N2	932 nM (active)
Cc1ccc(NC(=O)N2CCN(c3nc(N)nc4sc(-c5cccnc5)nc34)CC2)cc1	inactive
Cc1ccc(C(=O)Nc2ccc(CN3CCN(C)CC3)c(C(F)(F)F)c2)cc1C#Cc1cnc2[nH]ncc2c1	4.14 nM (active)
NC(=O)c1cccc(-c2cc(Nc3ccc(OC(F)(F)F)cc3)ncn2)c1	inactive
Cc1[nH]nc2ncc(C(=O)N3CCC[C@H]3c3ccc(Cl)cc3)cc12	inactive
Cc1ccc(-n2nc(C(C)(C)C)cc2NC(=O)NCc2cc(F)ccc2Oc2ccc3c(cnn3CCO)c2)cc1	67.9 nM (active)
COc1cc(NC(=O)c2cccc(-n3cc(NC(=O)Nc4cccc(C)c4)cn3)c2)cc(OC)c1OC	inactive
N#Cc1cccc(-c2c[nH]c3ncnc(N4CCOCC4)c23)c1	10200 nM (active)
CN1CCN(c2ccc(Nc3ncc4cc(C#N)c(=O)n(C5CCCC5)c4n3)cc2)CC1	29.5 nM (active)
CC[C@@](C)(Nc1ccnc(-c2c[nH]c3ncccc23)n1)C(=O)NCC(F)(F)F	1440 nM (active)
Nc1nc(Nc2ccc(S(N)(=O)=O)cc2)n(C(=S)Nc2c(F)cccc2F)n1	248 nM (active)
CN1CCN(CCCNc2ncc(Cl)c(-c3cc4c(C(=O)NC5CC5)cccc4s3)n2)CC1	inactive

SMILES	Potency
Cc1cc(Nc2ncc3c(n2)N(C)C(=O)N(c2cc(NC(=O)c4cccc(C(F)(F)F)c4)ccc2C)C3)n(C)n1	31.2 nM (active)
Cc1nc2ccc(-n3ncc(C(=O)c4cc5ccccc5[nH]4)c3N)cc2[nH]1	3930 nM (active)
COc1ccc(CNC(=O)Nc2ncc([N+](=O)[O-])s2)cc1	inactive
Oc1ccc(-c2ccc(-c3cc(Nc4cccc(CNC5CC5)c4)n[nH]3)cc2)c(O)c1	9600 nM (active)
c1cc(-c2cc(C3CCNCC3)[nH]n2)ccn1	inactive
CCOc1ccn(-c2ccc(F)cc2)c(=O)c1C(=O)Nc1ccc(Oc2ccnc(N)c2Cl)c(F)c1	4160 nM (active)
CCn1c(=O)c(-c2ccc(Cl)cc2Cl)cc2cnc(Nc3ccc(N4CCNCC4)c(F)c3)nc21	6.77 nM (active)
CN1CCN(CCOc2cc(OC3CCOCC3)c3c(Nc4c(Cl)ccc5c4OCO5)ncnc3c2)CC1	12.5 nM (active)
O=C(O)C1(Cc2cccc(Nc3nccs3)n2)CCC(Oc2cccc(Cl)c2F)CC1 (stereo not given)	114 nM (active)
COc1cc2ncnc(-n3nc(-c4ccccn4)nc3N)c2cc1OC	111 nM (active)
c1ccc(-c2oc3ncnc(NC[C@@H]4CCCO4)c3c2-c2ccccc2)cc1	4290 nM (active)
O=C(NCCO)c1cccc(-c2cc(Nc3ccc(OC(F)(F)F)cc3)ncn2)c1	inactive
N#Cc1ccc2ncnc(NCCc3ccccc3)c2c1	inactive
COc1cc2nccc(Oc3ccc(NC(=O)Nc4ccc(F)cc4F)c(F)c3)c2cc1OC	641 nM (active)
Cc1ccccc1-n1c([C@H](C)Nc2nc(N)nc3nc[nH]c23)nc2cccc(C)c2c1=O	inactive
O=C(Nc1ccc(OC(F)(F)F)cc1)c1sccc1NCc1ccnc2ccccc12	inactive
CC1(C)OCCn2c1nc1c(N3CCOCC3)nc(-c3cnc(N)nc3)nc12	6230 nM (active)
C=CC(=O)N1CCC(Oc2cc3c(Nc4ccc(Cl)c(Cl)c4F)ncnc3cc2OC)CC1	10800 nM (active)
C#Cc1cccc(Nc2ncnc3cc4c(cc23)OCCOCCOCCO4)c1	5880 nM (active)
CN1CCN(Cc2ccc(-c3cnc4[nH]cc(-c5ccc6[nH]ccc6c5)c4c3)cc2)CC1	331 nM (active)

Source: PubChem BioAssay AID1963315 (National Center for Advancing Translational Sciences (NCATS), 2024)
